From PubChem BioAssay come the findings set out here.

Assay [1] has as its target Cell division control protein 42 homolog (Homo sapiens) (UniProt P60953). The experiment in a line: activated mutant Cdc42 GTP-binding inhibitors, dose response, biochemical, multiplex bead flow cytometry, Bodipy-FL-GTP (AID 1333;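 active = fitted half-maximal concentration within the tested dose range, moderate curve steepness, a statistically real signal drop, and little compound fluorescence or tag-binding interference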).
The target is the same in assay [2]. As to the kind of experiment: wildtype Cdc42 GTP-binding inhibitors, dose response, biochemical, multiplex bead flow cytometry, Bodipy-FL-GTP (AID 1334;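 active = fitted half-maximal concentration within the tested range, moderate curve steepness, significant signal drop, and little compound fluorescence or bead-linkage interference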). Particulars: bead-based flow cytometry, Bodipy-FL-GTP binding to GST-Cdc42; at 100 µM (top of the series) unless noted.
In assay [3] the target is GTPase HRas (Homo sapiens) (UniProt P01112). The experiment in a line: inhibitors of GTP binding to wildtype Ras, dose response, biochemical, multiplex bead flow cytometry (AID 1335;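 active = fitted half-maximal concentration within 10 nM to 100 µM, steepness 0.5 to 2, significant signal drop, low assay interference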). Particulars: bead-based flow cytometry, Bodipy-GTP binding to GST-Ras; at 100 µM (top of the series) unless noted. A general note: Flow cytometry measures light scatter and fluorescence of single cells or particles in a stream.

Assay [4] deals with Ras-related protein Rab-7a (dog), GTP binding. The experiment in a line: Rab7 GTP binding inhibitors, potency, dose response, biochemical, wildtype, multiplex bead flow cytometry (AID 1336; call rule not given here).
Assay [5] has as its target Ras-related C3 botulinum toxin substrate 1 (Homo sapiens) (UniProt P63000). As to the kind of experiment: wildtype Rac1 GTP binding inhibitors, dose response, biochemical, multiplex bead flow cytometry (AID 1340). Particulars: GST-Rac1 beads, Bodipy-FL-GTP binding; at 100 µM (top of the series) unless noted.
In assay [6] the target is GTPase HRas (Homo sapiens) (UniProt P01112). The experiment in a line: activated Ras mutant GTP binding inhibitors, dose response, biochemical, multiplex bead flow cytometry (AID 1341;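 active = dose-response curve with midpoint inside the tested range, moderate steepness, significant amplitude and little compound fluorescence or bead-attachment interference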;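 also: GST-tagged constitutively activated Ras mutant immobilized on beads and multiplexed with other GTPases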).

For part of these data: Measured potencies and affinities stand elsewhere. Activity calls are given as the source filed them.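 The calls were made as follows, unless noted: active = dose curve with midpoint inside tested range, moderate steepness, plateau gap beyond fit error, low compound glow and bead-link interference; inactive = the rest.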

GTPase HRas (Homo sapiens), sequence (P01112 whole entry, looked up): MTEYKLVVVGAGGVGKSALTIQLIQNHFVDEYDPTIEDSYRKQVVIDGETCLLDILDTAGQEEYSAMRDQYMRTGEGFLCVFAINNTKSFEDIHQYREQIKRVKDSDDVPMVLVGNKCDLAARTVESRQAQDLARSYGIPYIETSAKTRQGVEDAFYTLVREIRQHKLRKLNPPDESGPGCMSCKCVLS
Cell division control protein 42 homolog (Homo sapiens), sequence (P60953 whole entry, looked up): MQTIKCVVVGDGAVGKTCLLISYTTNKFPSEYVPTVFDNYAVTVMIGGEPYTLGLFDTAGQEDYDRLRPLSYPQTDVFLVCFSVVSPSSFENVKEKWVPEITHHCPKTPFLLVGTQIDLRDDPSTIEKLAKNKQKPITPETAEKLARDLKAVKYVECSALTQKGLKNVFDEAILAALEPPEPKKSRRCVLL

As to `COc1ccc(S(=O)(=O)Cc2ccc(C(=O)N3CCN(c4cccc(C)c4C)CC3)o2)cc1`, the compound was classed as inactive in assay [1], in assay [4] and in assay [6]. In assay [2], this compound yielded a fluorescence, percent of control (lower = inhibition) of 41.5%. Also, the GTP binding, percent of control in assay [3] amounted to 62.1%. In assay [5], this compound registered a GTP binding signal, raw median fluorescence (lower = inhibition) (MCF (arbitrary fluorescence units)) of 171.

Regarding `COc1cc2c(cc1OC)-c1cc(NC3CCCCCCC3)nc(=O)n1CC2`, the result in assay [1], in assay [4] and in assay [6] was inactive. Also, in assay [2], the fluorescence, percent of control (lower = inhibition) amounted to 33.3%. In assay [3], this compound showed a GTP binding, percent of control of 68.6%. This compound yielded a GTP binding signal, raw median fluorescence (lower = inhibition) (MCF (arbitrary fluorescence units)) in assay [5] of 142.

Take `O=C(COc1ccccc1-c1ccccc1)N/N=C/c1ccncc1`: the result in assay [1], in assay [4] and in assay [6] was inactive. For the same compound, in assay [2], the fluorescence, percent of control (lower = inhibition) was 33.3%. Also, the GTP binding, percent of control in assay [3] amounted to 77.4%. In addition, the GTP binding signal, raw median fluorescence (lower = inhibition) (MCF (arbitrary fluorescence units)) in assay [5] was determined as 247.

As to `N#CCc1c(C#N)c(N)nc(N2CCN(C=O)CC2)c1C#N`, the compound was classed as inactive in assay [1], in assay [4] and in assay [6]. In assay [2], this compound came in with a fluorescence, percent of control (lower = inhibition) of 33.7%. In assay [3], this compound showed a GTP binding, percent of control of 75.4%. Moreover, the GTP binding signal, raw median fluorescence (lower = inhibition) (MCF (arbitrary fluorescence units)) in assay [5] came out at 170.

`CCN(CC)c1ccc(-c2nn3c(-c4cccnc4)nnc3s2)cc1`: the call in assay [1], in assay [4] and in assay [6] was inactive. This compound had a fluorescence, percent of control (lower = inhibition) in assay [2] of 72.7%. The GTP binding, percent of control in assay [3] is 46.9%. In addition, in assay [5], the GTP binding signal, raw median fluorescence (lower = inhibition) (MCF (arbitrary fluorescence units)) stood at 126.

Take `O=c1[nH]c(=O)c2nnc(N/N=C\c3ccc(O)cc3)nc2[nH]1`: the compound was classed as inactive in assay [1], in assay [4] and in assay [6]. The same compound displayed a fluorescence, percent of control (lower = inhibition) in assay [2] of 32.2%. Further, the GTP binding, percent of control in assay [3] was 69.1%. In assay [5], this compound had a GTP binding signal, raw median fluorescence (lower = inhibition) (MCF (arbitrary fluorescence units)) of 147.

As to `COc1cc2[nH]c(=S)nc(NCCc3ccc(S(N)(=O)=O)cc3)c2cc1OC`, the compound was classed as inactive in assay [1], in assay [4] and in assay [6]. The fluorescence, percent of control (lower = inhibition) in assay [2] was found to be 36.7%. Further, the GTP binding, percent of control in assay [3] was 81.9%. In addition, the GTP binding signal, raw median fluorescence (lower = inhibition) (MCF (arbitrary fluorescence units)) in assay [5] is 268.

Take `CCN1/C(=C/C=C/c2oc3ccc4ccccc4c3[n+]2CC)Oc2ccc3ccccc3c21`: the call in assay [1], in assay [4] and in assay [6] was inactive. In addition, the fluorescence, percent of control (lower = inhibition) in assay [2] was 59.4%. In addition, the GTP binding, percent of control in assay [3] was determined as 108%. Besides, the GTP binding signal, raw median fluorescence (lower = inhibition) (MCF (arbitrary fluorescence units)) in assay [5] came out at 275.

For `CCN(CC)c1ccc(/C=C(\C#N)c2nc(-c3cccs3)c(NC(C)=O)s2)cc1`, the call in assay [1], in assay [4] and in assay [6] was inactive. Further, the fluorescence, percent of control (lower = inhibition) in assay [2] worked out at 99.5%. Further, the GTP binding, percent of control in assay [3] came to 114%. This compound displayed a GTP binding signal, raw median fluorescence (lower = inhibition) (MCF (arbitrary fluorescence units)) in assay [5] of 0.

With `COc1c(C)cc(Br)cc1C(=O)O`, the outcome in assay [1], in assay [4] and in assay [6] was inactive. Moreover, in assay [2], the fluorescence, percent of control (lower = inhibition) stood at 46.9%. In addition, the GTP binding, percent of control in assay [3] amounted to 97%. Besides, the GTP binding signal, raw median fluorescence (lower = inhibition) (MCF (arbitrary fluorescence units)) in assay [5] came to 59.3.

With `Cc1ccccc1CSCc1ccc(C(=O)O)o1`, the compound was called inactive in assay [1], in assay [4] and in assay [6]. In assay [2], this compound yielded a fluorescence, percent of control (lower = inhibition) of 61.3%. The compound further yielded a GTP binding, percent of control in assay [3] of 89.8%. Also, the GTP binding signal, raw median fluorescence (lower = inhibition) (MCF (arbitrary fluorescence units)) in assay [5] came to 30.2.

Take `Cc1c(C=O)c2ccccn2c1C(=O)c1ccc(Cl)c([N+](=O)[O-])c1`: the result in assay [1], in assay [4] and in assay [6] was inactive. Besides, the fluorescence, percent of control (lower = inhibition) in assay [2] is 31.5%. The GTP binding, percent of control in assay [3] amounted to 78.3%. The GTP binding signal, raw median fluorescence (lower = inhibition) (MCF (arbitrary fluorescence units)) in assay [5] amounted to 247.

As for `CCOC(=O)c1nn(-c2ccccc2)c(=O)cc1SC(C)C`, the compound was classed as inactive in assay [1], in assay [4] and in assay [6]. In addition, the fluorescence, percent of control (lower = inhibition) in assay [2] was determined as 51.2%. Also, in assay [3], the GTP binding, percent of control is 61.6%. The same compound showed a GTP binding signal, raw median fluorescence (lower = inhibition) (MCF (arbitrary fluorescence units)) in assay [5] of 204.

For the compound `Cc1ccc(N=Nc2c(N)[nH]n3c(=O)cc(C)nc23)cc1`, the compound was classed as inactive in assay [1], in assay [4] and in assay [6]. In assay [2], this compound gave a fluorescence, percent of control (lower = inhibition) of 48.4%. For the same compound, the GTP binding, percent of control in assay [3] worked out at 61%. The same compound yielded a GTP binding signal, raw median fluorescence (lower = inhibition) (MCF (arbitrary fluorescence units)) in assay [5] of 0.

With `Cc1nn(Cc2ccccc2)c(C)c1NC(=O)CSc1nc2c(c(C(F)(F)F)n1)CCc1ccccc1-2`, the outcome in assay [1], in assay [4] and in assay [6] was inactive. This compound showed a fluorescence, percent of control (lower = inhibition) in assay [2] of 33.3%. In assay [3], this compound returned a GTP binding, percent of control of 73.5%. The same compound yielded a GTP binding signal, raw median fluorescence (lower = inhibition) (MCF (arbitrary fluorescence units)) in assay [5] of 175.
